Results reported in PubChem BioAssay (NCI).
About 79,000 compounds went through this panel and 15% of them were active in at least one assay; those are over-represented in the sample as a whole. The source made the active and inactive calls. Cut-off read from the data, not from the text of the source: active = growth inhibition above about 70%; inactive = the rest.

How the values were obtained:
[1] = NCI Yeast Anticancer Drug Screen. Data for the rad50 strain (AID 155);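 note: 0% = growth of vehicle-only cultures of the same strain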; conditions: S. cerevisiae rad50 strain growth inhibition; at 50.0 µM; hits give high values
How it was run: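 Relative growth inhibition (compound vs vehicle) was measured in yeast with a defined repair-gene alteration.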

[2] = NCI Yeast Anticancer Drug Screen. Data for the mec2-1 strain (AID 157); conditions: S. cerevisiae mec2-1 strain, at 50.0 µM, hits give high values
How it was run: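 Yeast mec2-1 mutant treated with compound. Readout: growth inhibition vs vehicle controls.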

[3] = NCI Yeast Anticancer Drug Screen. Data for the sgs1 mgt1 strain (AID 161);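 note: 0% = growth of cultures given vehicle only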; conditions: S. cerevisiae sgs1 mgt1 strain, at 50.0 µM, hits give high values
How it was run: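 Test agents were incubated with a DNA-repair-mutant yeast strain. Growth was then read and compared against vehicle-treated controls.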

[4] = NCI Yeast Anticancer Drug Screen. Data for the cln2 rad14 strain (AID 165);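 note: 0% = growth equal to vehicle treated cultures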; conditions: S. cerevisiae cln2 rad14 strain, at 50.0 µM, hits give high values
How it was run: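 cln2 rad14 yeast strain; compound exposure; growth inhibition read vs vehicle controls.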

[5] = NCI Yeast Anticancer Drug Screen. Data for the bub3 strain (AID 167); conditions: S. cerevisiae bub3 mutant strain, at 50.0 µM, hits give high values
How it was run: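 Screening used yeast with an engineered genetic alteration affecting cell cycle control. Compound-exposed cultures were compared with vehicle cultures, and reduced growth was taken as inhibition.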

[6] = NCI Yeast Anticancer Drug Screen. Data for the mlh1 rad18 strain (AID 175); conditions: S. cerevisiae mlh1 rad18 strain growth inhibition; at 50.0 µM; hits give high values
How it was run: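 Yeast w/ defined DNA-repair lesions; compound exposure; growth vs vehicle controls → % inhibition.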

Measured: growth inhibition

CC(=O)NC(Cc1c[nH]c2ccccc12)C(=O)O (stereo not given)
inactive: [1] -21.4% | [2] -37.8% | [3] -30.6% | [4] -23.4% | [5] -35.8% | [6] -5.65%

CC1=CC(=O)OC1=O
inactive: [1] 4.9% | [2] 15% | [3] 2.15% | [4] 8.9% | [5] 5.9% | [6] 22%

O=P(O)(CP(=O)(c1ccccc1)c1ccccc1)c1ccccc1
inactive: [1] 15.3% | [2] 7.25% | [3] 15.9% | [4] 16.2% | [5] 5.9% | [6] 10.9%

CC(C)(c1ccccc1)c1ccc(Oc2ccc(C#N)c(C#N)c2)cc1
inactive: [1] -27.2% | [2] -7.6% | [3] -14% | [4] 3.3% | [5] -35.8% | [6] -21.6%

COc1nc2c(c(O)c(C)c(=O)n2OC2OC(COC(C)=O)C(OC(C)=O)C(OC(C)=O)C2OC(C)=O)c(=O)n1C (stereo not given)
inactive: [1] -2.1% | [2] -15.8% | [3] 7.95% | [4] -7.75% | [5] 0.45% | [6] 2.3%

O=C(NC(CO)C(=O)O)c1ccccc1 (stereo not given)
inactive: [1] 6.65% | [2] -14.2% | [3] -14.5% | [4] -44.5% | [5] -18.9% | [6] -12.9%

COc1ccc(CCCCl)c(C2=NCCc3ccccc32)c1
inactive: [1] 25.2% | [2] 12.7% | [3] -17.3% | [4] 12.2% | [5] -0.55% | [6] 1.95%

CN(C(=O)C12C3C4C1C1C2C3C41C(=O)N(C)C(C)(C)C)C(C)(C)C (stereo not given)
inactive: [1] 13.9% | [2] 11.5% | [3] -7.4% | [4] 9.45% | [5] 23.4% | [6] -2.4%

CN1CCC/C1=C/C(=O)c1ccccc1[N+](=O)[O-]
inactive: [1] 2.9% | [2] -0.1% | [3] -0.65% | [4] -28.3% | [5] 9.6% | [6] -11.7%

CC[O-].CC[O-].O=C([CH-]C(=O)c1cccnc1)c1ccccc1.O=C([CH-]C(=O)c1cccnc1)c1ccccc1.[Ti+4]
inactive: [1] -0.05% | [2] 19.8% | [3] -19.9% | [4] -16.2% | [5] -11.6% | [6] -8.4%

Clc1cc2nnn(C3CCCCO3)c2cc1Cl (stereo not given)
inactive: [1] 9.75% | [2] -3.05% | [3] -23.4% | [4] -12.3% | [5] -0.9% | [6] 14.4%

N#CCCc1ccc[nH]1
inactive: [1] -15.8% | [2] -8.45% | [3] -7.95% | [4] 10.6% | [5] 5.6% | [6] -5.85%

N#C/C(C(=N)c1ccccc1)=C1\SS/C(=C(\C#N)C(=N)c2ccccc2)S1
inactive: [1] 7.2% | [2] 2.35% | [3] 7.6% | [4] 23.7% | [5] 3.7% | [6] -4.45%

O=C(OC1(c2nccc3ccccc23)CCCN(Cc2ccccc2)C1)c1ccccc1 (stereo not given)
inactive: [1] 28.9% | [2] 11.8% | [3] 15.9% | [4] 14.2% | [5] -1.4% | [6] 24.1%

CCOC(=O)/C(C#N)=C/Nc1[nH]c(=O)c(C#N)c(-c2ccc(Cl)cc2)c1SC
inactive: [1] 10.9% | [2] 5.8% | [3] -9.35% | [4] -9.2% | [5] 2.1% | [6] 16.8%

C1=CC(=C(c2ccccc2)c2ccccc2)C=C1
inactive: [1] -17.1% | [2] -16.9% | [3] -4.5% | [4] -19.2% | [5] -2.75% | [6] -1.9%

O=C(O)C(c1ccccc1)C(F)(F)F (stereo not given)
inactive: [1] -1.45% | [2] 11.1% | [3] 2.45% | [4] -10.4% | [5] -2.1% | [6] 0.85%

O=c1c2ccccc2nnn1OCc1ccccc1
inactive: [1] 24.5% | [2] 3.1% | [3] 11% | [4] -39.5% | [5] -12.3% | [6] 3.95%

C=C(COC(=O)C(C)C)[C@H]1Oc2ccc(C(C)=O)cc2[C@@H]1OC(=O)C(C)C
inactive: [1] -11.5% | [2] -3.9% | [3] -15.9% | [4] -9.55% | [5] 0.45% | [6] -23.1%

C1CCC(c2nn[nH]n2)CC1
inactive: [1] 2.3% | [2] -7.05% | [3] 3.25% | [4] 11.7% | [5] 8.05% | [6] 1%

CC1(C)CS(=O)(=O)CC(C)(C)C(=N/N)/C1=N\N
inactive: [1] 20.1% | [2] 26.9% | [3] -13.2% | [4] 5.8% | [5] -6.95% | [6] -18.2%

NCCNC(=O)Cc1cccc2ccccc12
inactive: [1] -21.1% | [2] -48% | [3] -5.15% | [4] 3.6% | [5] -36.5% | [6] -3.05%

COc1ccc(OC)c(CNc2ccc(C(=O)O)cc2)c1
inactive: [1] 11.4% | [2] -1.25% | [3] 15% | [4] -1.9% | [5] 6.75% | [6] 29.6%

CNC(=O)NC1NC(=O)N(C)C1=O (stereo not given)
inactive: [1] 0.3% | [2] -12.7% | [3] -0.4% | [4] -14.6% | [5] -0.45% | [6] -12.7%

CCN(CC)C(=O)C1Cc2ccccc2N(C)C1 (stereo not given)
inactive: [1] -16.6% | [2] -8.5% | [3] -10.4% | [4] -41.5% | [5] 3.05% | [6] -2.85%

CCCCS(=O)(=O)CCCCCCl
inactive: [1] 1.55% | [2] -2.95% | [3] -6.25% | [4] -13.5% | [5] -6.45% | [6] 9.55%

CCN(CC)CCNc1ccc(C)c2sc3ccc(N)cc3c(=O)c12
inactive: [1] 30.3% | [2] 18.1% | [3] 8.9% | [4] 28.3% | [5] -0.35% | [6] 19.8%

BrC1(C2(Br)N(c3ccccc3)CCN2c2ccccc2)N(c2ccccc2)CCN1c1ccccc1
inactive: [1] 53% | [2] -1.55% | [3] 42.4% | [4] 10.2% | [5] 2% | [6] 11.6%

CC(C)(C)c1ccc(OCC(=O)O)cc1
inactive: [1] -17.3% | [2] -12% | [3] -7.2% | [4] -17.4% | [5] -8.4% | [6] -6.6%

CCCCCCCCCCC1OCC(CC)([N+](=O)[O-])CO1 (stereo not given)
inactive: [1] 10.2% | [2] -27.9% | [3] 18.3% | [4] -46.4% | [5] 9.25% | [6] -10.6%

Cn1ncc2c(=O)[nH]c(NCCO)nc21
inactive: [1] 3.3% | [2] 1.25% | [3] 0.9% | [4] -16.9% | [5] 8.7% | [6] 0.4%

Cc1ccc(N=Cc2cccs2)c(Br)c1
inactive: [1] -5.7% | [2] -20.1% | [3] -0.2% | [4] 6.4% | [5] -0.95% | [6] 5.95%

c1ccc(CC2CCCC(Cc3ccccc3)N2)cc1 (stereo not given)
inactive: [1] -1.25% | [2] -16.4% | [3] -5.55% | [4] -49.3% | [5] 16.1% | [6] 5.1%

O=C(O)CCCCCCCCC(=O)c1cc(O)ccc1O
inactive: [1] -5.3% | [2] 42.1% | [3] 35.7% | [4] -7.25% | [5] 20.4% | [6] 7.9%

C#CC(C)(CC)OC(C)=O (stereo not given)
inactive: [1] 44.3% | [2] -16.4% | [3] 7.6% | [4] -23% | [5] 19.9% | [6] 20.3%

C(=C\C(SCc1ccccc1)SCc1ccccc1)/c1ccccc1
inactive: [1] -43% | [2] -60% | [3] -27.8% | [4] 3.55% | [5] -7.2% | [6] -35.6%

NC(=O)N/N=C/c1ccc2c(c1)OCO2
inactive: [1] 20.1% | [2] -7.9% | [3] 0% | [4] 8.45% | [5] -0.15% | [6] 13.8%

COc1ccc(-c2nnc(CCCCCCCCc3nnc(-c4ccc(OC)cc4)n3N)n2N)cc1
inactive: [1] -8.05% | [2] -23.9% | [3] -9.45% | [4] 0.8% | [5] -2.7% | [6] -1%

CCOc1ccc(C(=O)CCC(=O)Nc2ccc(Br)cc2)cc1
inactive: [1] 13.1% | [2] 5.8% | [3] 13.1% | [4] -7.3% | [5] 8.75% | [6] 20.4%

O=C1c2ccccc2C(=O)N1CCc1ncc[nH]1
inactive: [1] 1.45% | [2] 17% | [3] 0.15% | [4] -23.9% | [5] 6.3% | [6] 2.9%
